IL2 activator: qHTS of IL-2 Activators | IL-2 activation reporter assay, cell-based qHTS; stimulated with anti-CD3/CD4/CD28 beads; in transgenic mouse T cells | activation, % (series mostly up to about 46 µM) | actives 0.065% (n = 360,000) | AID 652025, 2013; in the data active = activation above about 50%; inconclusive = mostly about 30% to 49%; also: 0% is about no effect
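First, unstimulated transgenic mouse T cells were exposed to compound for 60 min. Next, anti-CD3/anti-CD4-coated beads with anti-CD28 were added. Finally, after 18 h at 37 degrees C, EGFP and DsRed were imaged.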
Vif-A3F inh: qHTS for Inhibitors of Vif-A3F Interactions: qHTS | AID 602313, 2012 | Potency, µM (titrated, usually from 46.1 µM), inactives show at the highest dose activity, negative = active | HeLa A3F-eYFP + Vif (tagged APOBEC3F with the HIV-1 protein that degrades it), YFP fluorescence increase | actives 0.2% (n = 390,000); also: potency is read from the fitted curve at half-maximal effect; % of control where 0% means no effect; nearly all actives have a fitted effect of over 65% in size
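HeLa cells stably expressing A3F-eYFP plus Vif, plated and incubated overnight at 37 deg C, then exposed to compounds overnight at 37 deg C. Blocked degradation read as raised yellow fluorescence (Ex 488/Em 500-530).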
Vif-A3G inh: qHTS for Inhibitors of Vif-A3G Interactions: qHTS; Potency, µM (series often up to 46.1 µM), without a hit: top-dose activity, negative = active, most hits filed as inhibitors; HeLa A3G-eYFP + Vif (tagged APOBEC3G with the HIV-1 protein that degrades it), YFP fluorescence, overnight; DNA dC->dU-editing enzyme APOBEC-3G (Homo sapiens), Q9HC16; actives 0.076% (n = 410,000); also: potency is read from the fitted curve at half-maximal effect; % is scaled to controls: 0 for no effect and ±100 for the full control effect; nearly all actives have a fitted effect of over 60% in size
Target sequence (Q9HC16 whole entry, looked up): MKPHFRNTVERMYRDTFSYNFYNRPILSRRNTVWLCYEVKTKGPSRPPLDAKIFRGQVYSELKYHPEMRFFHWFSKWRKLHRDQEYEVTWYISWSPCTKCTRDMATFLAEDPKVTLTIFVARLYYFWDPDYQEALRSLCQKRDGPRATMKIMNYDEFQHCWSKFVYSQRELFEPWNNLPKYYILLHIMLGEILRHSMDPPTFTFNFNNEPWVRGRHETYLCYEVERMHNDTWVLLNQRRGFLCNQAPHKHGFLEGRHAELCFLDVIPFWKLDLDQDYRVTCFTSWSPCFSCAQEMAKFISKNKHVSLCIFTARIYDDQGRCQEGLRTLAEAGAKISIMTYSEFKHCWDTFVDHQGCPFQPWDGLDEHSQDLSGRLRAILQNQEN
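HeLa cells stably expressing Vif and C-terminally eYFP-tagged A3G, seeded overnight at 37 deg C, then exposed to compound by pintool overnight at 37 deg C. Rise in yellow fluorescence (Ex 488/Em 500-530, Acumen) marks blocked Vif-driven A3G degradation.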
PKM2 act: qHTS Assay for Activators of Human Muscle isoform 2 Pyruvate Kinase | Pyruvate kinase PKM (Homo sapiens), P14618 | purified PKM2, Kinase-Glo ATP luminescence, activation; response scale: 0% is enzyme alone, no compound | Potency, µM (series often up to 57.5 µM), for the others: at the top dose activation, most hits filed as activators | actives 0.34% (n = 260,000) | AID 1631, 2009; also: potency is read from the fitted curve at half-maximal effect; % is scaled to controls: 0 for no effect and ±100 for the full control effect; nearly all actives have a fitted effect of over 55% in size
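Purified hPK-M2 (>95%) run at intermediate activity with 0.1 mM ADP and 0.5 mM PEP in 50 mM imidazole pH 7.2, KCl, MgCl2; 1 h room temperature. ATP formed read by Kinase-Glo luminescence; normalized to uninhibited and no-enzyme controls.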
The depositor's hits bear a star; u = inconclusive; x = no result shown; ! = not active in a repeat; [ ] = remark or other dose. This is a sample that favours compounds with a hit; in the whole collection about 0.53% have one here. Unless noted, calls follow the shape of the dose curve; as a rule, active = well fitted curve in the direction sought with a large enough effect; inconclusive = small, poorly fitted or top-dose-only effect, or another doubt; inactive = no such curve, though single readings can be large; an effect the other way counts as inactive or inconclusive.

SMILES	IL2 activator	Vif-A3F inh	Vif-A3G inh	PKM2 act
O=C(Nc1nnc(-c2ccc3c(c2)CCCC3)o1)c1c(F)cccc1F	-1.1	25.1µM*	-4.7%	-11.4%
CCOC(=O)/C=c1\s/c(=C\c2ccc(C(=O)OC)cc2)c(=O)n1CC(=O)Nc1ccccc1	16.6	u	0.8%	-4.4%
c1ccc2c(c1)ncn2Cc1nnc2sc(-c3ccncc3)nn12	0.6	-16.4%	-0.1%	8.91µM*
COc1ccc(S(=O)(=O)NCCS(=O)(=O)N2CCN(c3ccccc3F)CC2)cc1	x	7.4%	9.4%	x
CCCCn1c(N)c(N(Cc2ccccc2OC)C(=O)c2ccc([N+](=O)[O-])s2)c(=O)[nH]c1=O	3.0	12.6µM*	u	x
COc1ccc2c(c1)c1nc3ccccc3nc1n2Cc1ccc(OC(C)C)c(OC)c1	-0.2	22.4µM*	-27.2%	-1.1%
COc1ccc2nc(N3CCCC3)c(C#N)cc2c1	3.1	11.2µM*	-14.1%	6.0%
O=C(CSc1ncn[nH]1)Nc1ccc([N+](=O)[O-])cc1Br	0.0	u	-20.0%	7.08µM*
Cc1cc(SCc2ccccc2F)nc(=O)[nH]1	0.0	-1.7%	-0.5%	15.8µM*
CC(=O)C1=C(C)NC(SCC(N)=O)=C(C#N)C1c1ccco1 (stereo unspecified)	-1.0	11.9%	3.7%	11.7%
CCc1sc(C(C2C(=O)CC(C)(C)CC2=O)C2C(=O)CC(C)(C)CC2=O)cc1[N+](=O)[O-]	-2.7	-4.2%	-1.2%	22.4µM*
CC(=O)Nc1sc2c(c1C#N)CCN(Cc1ccccc1)C2	-0.3	-8.5%	0.7%	1.3%
COc1ccc(CNC(=O)C(C#N)c2nc3ccccc3nc2N2CCN(C)CC2)cc1 (stereo unspecified)	0.5	-6.2%	2.3%	u
CCN(CC)C(=O)Cn1c(=O)n(-c2ccccc2)c(=O)c2c3c(sc21)CCC3	-2.3	11.2µM*!	-0.4%	-4.3%
COc1ccc(C2c3c(ncn(CCCO)c3=N)Oc3ccc4ccccc4c32)cc1OC (stereo unspecified)	-4.8	-42.0%	-29.8%	-4.2%
CC1CCN(S(=O)(=O)c2ccc3c(c2)N(CC(=O)NCCN(C)C)C(=O)CS3)CC1	x	3.1%	1.2%	x
Cc1cccn2c(=O)c3cc(C#N)c(=NC(=O)c4cccs4)n(CCCOC(C)C)c3nc12	-6.2	25.1µM*	-8.2%	-6.9%
CCN(CC)c1ccc(/C=C/c2ccnc3ccccc23)cc1	x	x	11.2µM*	x
Cc1cccc(-n2nnnc2SCn2nnc3ccccc3c2=O)c1	-2.0	-6.8%	0.1%	15.8µM*
COC(=O)Cn1c2ccc(C)cc2c2nc3ccccc3nc21	-0.9	-0.5%	0.8%	x
C#CCOc1c(Cl)cc(/C=N/NC(N)=S)cc1OCC	-1.6	u	-11.6%	22.3%
CCN(CC)CCN(C(=O)/C=C/c1cccs1)c1nc2ccc(F)cc2s1	-0.9	-15.6%	0.2%	0.7%
C(=Cc1c[nH]c2ccccc12)c1ccc2ccccc2n1	0.1	25.1µM*	u	x
Cc1ccc(S(=O)(=O)Nc2nc3ccccc3nc2Nc2cccc(S(=O)(=O)N3CCCC3)c2)cc1	5.6	7.08µM*	-268.5%	0.8%
Cc1ccc(Cl)cc1NC(=O)Cn1c(=O)c2ccccc2n2nncc12	x	2.1%	2.1%	x
SMILES	IL2 activator	Vif-A3F inh	Vif-A3G inh	PKM2 act
Cc1ccc2onc(CNC(=O)NCc3cccc(Cl)c3)c2c1	x	0.5%	-1.3%	x
O=C(CSc1nc2ccc(Cl)cc2[nH]1)c1ccc2c(c1)OCO2	-2.0	-4.9%	1.0%	7.94µM*
Cc1ccccc1/C=C/c1cc[n+](C)cc1	-0.9	4.7%	2.1%	-11.1%
CCCCOc1cccc(C2c3c(-c4cc(C)ccc4O)n[nH]c3C(=O)N2CCOC)c1 (stereo unspecified)	x	7.4%	-20.0%	x
Cc1nc(COC(=O)c2ccc(S(=O)(=O)N3CCCC3)cc2)cs1	-0.9	-8.1%	-4.1%	28.2µM*
c1ccc2c(-c3nc4ccccc4[nH]3)cccc2c1	-2.9	0.3%	6.31µM*	x
O=C/C(=C\Nc1ccc(Cl)cn1)c1nc2ccccc2o1	3.5	-10.4%	-8.4%	1.3%
O=C(CSc1nc2cc(Cl)c(Cl)cc2[nH]1)c1ccc2c(c1)OCO2	0.6	-21.5%	-6.5%	13.4%
Cc1ccc(NC(=O)c2cccc3c(=O)c4c([nH]c23)CCCC4)c(C)c1	x	3.6%	-14.5%	x
Cn1nnnc1SCCNCc1cc(Br)ccc1OCc1ccccc1Cl	x	12.6µM*	-15.0%	x

Assay outcomes from PubChem BioAssay.
